Screening data from PubChem.
Pol eta inh – qHTS for Inhibitors of Polymerase Eta; 390,000 compounds, 1.2% hits; AID 588591, 2011; DNA polymerase eta (Homo sapiens), Q9Y253; recombinant Pol eta, fluorescent DNA replication assay; Potency, µM (series often up to 114 µM), actives largely listed as inhibitors
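Fluorescent replication assay: 50 nM final substrate added after a 15 min room-temperature compound preincubation with 10 nM enzyme. Signal taken at 0 min and again at 10 min.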
Pol iota inh – qHTS for Inhibitors of Polymerase Iota; Pol iota fluorescent replication assay, 10 min; Potency, µM (series often up to 115 µM), hits mostly inhibitors; 390,000 compounds, 1% hits
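Pol iota at 10 nM preincubated 15 min with compounds at room temperature; reaction started with fluorescent substrate, 50 nM final. Fluorescence read kinetically at 0 and 10 min; buffer-only wells as negative control.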
WRN inhibitor – qHTS for Inhibitors of WRN Helicase; Bifunctional 3'-5' exonuclease/ATP-dependent helicase WRN (Homo sapiens), Q14191; WRN helicase unwinding, fluorescent forked duplex, kinetic; 360,000 compounds, 0.46% hits; Potency, µM (doses to about 114 µM), actives largely listed as inhibitors; note: nearly all actives have a fitted effect of over 55% in size
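WRN at 20 nM final was preincubated with compound for 15 min at room temperature; reaction started with 100 nM forked duplex oligonucleotide carrying fluorophore and quencher plus 2 mM ATP (final). Unwinding followed kinetically by red fluorescence (ex 525/em 598 nm).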
Pol beta inh – qHTS Assay for Inhibitors of DNA Polymerase Beta; AID 485314, 2010; Pol beta primer extension/strand displacement, fluorescence kinetic; 340,000 compounds, 1.3% hits; Potency, µM (titrated, usually from 114 µM), actives largely listed as inhibitors
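10 nM enzyme + cpd, 15 min RT; start with substrate 50 nM final; read 0 min and after 10 min RT. Corrected, normalized data; 4-parameter Hill curve fit.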
PI5P4K alpha inh – qHTS for Inhibitors of phosphatidylinositol 5-phosphate 4-kinase (PI5P4K); PI5P4Kalpha enzyme, ADP-Glo luminescence, 60 min; active compounds read low; max response, %; 330,000 compounds, 1.2% hits; Phosphatidylinositol 5-phosphate 4-kinase type-2 alpha (Homo sapiens), P48426; active = max response of -50% or lower; inconclusive = between -30% and -50%; inactive = -30% or higher; note: value at the top dose of about 77 µM
Target sequence (P48426 whole entry, looked up): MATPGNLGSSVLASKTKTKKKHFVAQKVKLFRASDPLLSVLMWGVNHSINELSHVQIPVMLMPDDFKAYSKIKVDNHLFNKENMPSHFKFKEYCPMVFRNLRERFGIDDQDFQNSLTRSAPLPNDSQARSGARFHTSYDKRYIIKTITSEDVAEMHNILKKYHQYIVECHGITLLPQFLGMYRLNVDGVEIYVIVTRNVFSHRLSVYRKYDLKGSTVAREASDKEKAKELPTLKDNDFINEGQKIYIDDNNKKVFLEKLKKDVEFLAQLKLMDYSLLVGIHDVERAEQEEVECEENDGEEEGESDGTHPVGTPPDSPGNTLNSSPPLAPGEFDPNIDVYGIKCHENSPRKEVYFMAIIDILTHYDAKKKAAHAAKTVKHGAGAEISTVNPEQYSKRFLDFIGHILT
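Compounds were pin-transferred onto PI5P4Kalpha and substrate in HEPES pH 7.4 buffer with EGTA, CHAPS and 5% DMSO. ATP (5 microM final) started the reaction, which ran 60 minutes at room temperature before ADP-Glo detection.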
POLK inh – qHTS for Inhibitors of Polymerase Kappa | purified Pol kappa, fluorescent DNA synthesis assay, 10 min | Potency, µM (series often up to 107 µM), actives largely listed as inhibitors | 400,000 compounds, 0.53% hits
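Kinetic fluorescence readout at 0 and 10 min followed reaction start with substrate at 50 nM final. Beforehand, enzyme (10 nM Pol kappa) stood 15 min with compound at room temperature; buffer-only wells were negative controls.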
A number is an active result; - = inactive; ? = inconclusive; . = not tested or not shown; [ ] = dose if it differs, or a comment. In the library only some 2.8% were active in any assay of this set; here they are far more common. Unless noted, calls come from the whole dose curve; as a rule, active = well fitted curve in the direction sought with a large enough effect; inconclusive = small, poorly fitted or top-dose-only effect, or another doubt; inactive = no such curve, though single readings can be large; an effect the other way counts as inactive or inconclusive.

SMILES	Pol eta inh	Pol iota inh	WRN inhibitor	Pol beta inh	PI5P4K alpha inh	POLK inh
O=c1c2ccccc2nc(COc2ccccc2)n1/N=C/c1ccc(O)c(O)c1	32µM	?	?	?	-	?
Nn1c(C2CCC2)nc2cc(Cl)ccc2c1=O	-	-	-	-	-	-
COc1cc(OC)c(NC(=O)CC2SC(N)=NC2=O)cc1Cl (stereo not drawn)	-	.	-	.	-	.
O=C1CN(S(=O)(=O)c2cc(C(=O)O)ccc2Cl)c2ccccc2N1	50µM	?	?	50µM	-	-
Cc1ccc2nc(CSc3nnc(Nc4ccccc4F)s3)cc(=O)n2c1	-	?	-	22.4µM	-	-
CC1(C)CC(=O)C2=C(C1)NC(=O)NC2c1ccccc1 (stereo not drawn)	-	-	-	-	-	-
CC(C)CC(=O)Nc1c(C(=O)N2CCN(Cc3ccccc3)CC2)oc2ccccc12	-	-	-	-	-	-
CN1C(=O)C2(NC(=O)c3ccccc3N2C)c2ccccc21 (stereo not drawn)	-	-	-	-	-	-
CNC(=O)C1CC(=O)N(c2ccc(OCC(=O)Nc3ccccc3)cc2)C1 (stereo not drawn)	32µM	-	-	.	-66	-
O=C(CSCc1ccc(Cl)cc1)N1CCOCC1	-	-	-	-	-	-
CC1Cc2cccc3c(O)c(C(=O)c4nn[nH]n4)c(=O)n1c23 (stereo not drawn)	-	-	-	-	-	-
Cc1cccc(CNC(=O)C2CCC(=O)N(CCCc3ccccc3)C2)c1 (stereo not drawn)	-	.	-	.	-	.
O=C(COc1cccc([N+](=O)[O-])c1)N/N=C/c1ccco1	?	28.2µM	-[11.6 µM]	-	?	-
C=CC[n+]1cccc2cccc(O)c21	.	13µM	.	.	.	-
COC(=O)c1ccccc1-c1ccc(/C=C2\C(=O)N(c3ccccc3)N=C2c2ccccc2)o1	-	-	-	-	-	-
O=C(O)COc1ccc(Br)cc1/C=N/O	11µM	?	-	25µM	-	-
COc1cc(-c2noc(-c3ccc(N4CCCCC4)c([N+](=O)[O-])c3)n2)cc(OC)c1OC	-	-	.	45µM	.	-
COC(=O)[C@]12CCCCC=C1N(CCc1ccc(OC)c(OC)c1)C(=O)[C@H](CC(=O)N1CCC(c3ccccc3)CC1)C2	.	.	-	.	-	.
Cc1ccc(-c2cn(-c3cccc(Cl)c3)c(S(=O)(=O)CC(=O)Nc3cccc(C)c3)n2)cc1	-	70.8µM	.	-	.	-
Cc1ccc(N2CC(C(=O)OCC(=O)Nc3ccc(Cl)cc3)CC2=O)cc1 (stereo not drawn)	-	79µM	-	.	-	-
C[C@@H](NC(=O)c1[nH]cnc1C(=O)Nc1cccc(Cl)c1)c1ccccc1	-	-	-	.	-	-
O=C(NCc1ccco1)c1sc(=S)n2c1[nH]c(=O)c1ccccc12	22µM	?	?	50µM	.	?
CCOc1ccc(-n2ccnc2SCC(=O)Nc2nc3ccc(C)cc3s2)cc1	89µM	-	.	25µM	.	-
Cc1ccc(NC(=S)NNc2ccc(C(=O)O)cc2[N+](=O)[O-])cc1C	-	?	-	.	-	-
COc1cccc(/C=N/Nc2snc(SC)c2C#N)c1O	?	?	50.1µM	?	-	-
SMILES	Pol eta inh	Pol iota inh	WRN inhibitor	Pol beta inh	PI5P4K alpha inh	POLK inh
COc1cc(/C=N/n2c(C3CCCCC3)n[nH]c2=S)cc(Br)c1O	-	-	-	-	-62	-
O=C(CCN1C(=O)/C(=C/c2ccc(Cl)cc2)SC1=S)Nc1ccc(C(=O)O)cc1	-	-	-	-	-	-
O=C(O)c1ccc(N=N/C(=N\Nc2ccc(C(=O)O)cc2)c2ccccc2)cc1	-	-	-	.	-80	-
COc1ccc(-c2noc(=O)n2Cc2ccccc2Cl)cc1	-	-	-	-	-	-
COc1ccc(NC(=O)c2cc3ccccc3cc2OC)cc1	-	?	-	-	-	?
CCOc1ccccc1NC(=O)CSc1nncc2ccccc12	-	-	-	-	-	-
CCOc1ccccc1Nc1nc2ccccc2n2cnnc12	-	-	-	-	-	-
C/C=C\C=C/C(=O)Nc1cccc(C2=NOC3(C2)C[C@@H](C(N)=O)N(C(=O)c2ccc(Cl)cc2)C3)c1 (stereo partly drawn)	-	-	-	-	-66.4	-
Nc1ccc(N2CCOCC2)c2nonc12	79µM	?	-	?	-	-
Cc1ccc(SCc2c(C(=O)N/N=C/c3ccc(C)o3)nnn2-c2nonc2N)cc1	-	.	-	.	-54.8	.
COc1ccccc1/C=C/C=N/NC(=O)c1ccc2nc[nH]c2c1	.	.	.	35µM	.	.
CCc1ccc(NS(=O)(=O)c2ccc3[nH]cc(C(=O)NCCCOC(C)C)c(=O)c3c2)cc1	?	?	.	40µM	.	?
Cc1[nH]n(-c2ccccc2)c(=O)c1C(c1ccc(C(=O)O)cc1)c1c(C)[nH]n(-c2ccccc2)c1=O	-	1.4µM	?	-	-	-
CCN(Cc1ccccc1)S(=O)(=O)c1ccc2[nH]c3c(c2c1)CCCCC3	-	-	.	-	.	-
Cc1ccc(NCC(=O)Nc2cccc(S(=O)(=O)N(C)C)c2)cc1S(=O)(=O)N1CCCCCC1	?	-	-	.	-	-
Cc1cccc(C)c1NC(=O)CN1C(=O)S/C(=C\c2cccn2C)C1=O	-	-	-	-	.	-
C=CCOc1ccc(/C=C2/C(=O)ON=C2C)cc1OC	-	-	?	-	-	-
Cn1c(/C(C#N)=C/c2ccc(C(F)(F)F)cc2)nc2ccccc21	.	?	.	-	.	-
Nc1nc(N)c2c(Oc3ccc(F)cc3)cccc2n1	.	?	.	.	.	-
O=C(Nc1ccc(F)cc1)c1ccc(C(=O)N2CCCC(O)C2)cc1 (stereo not drawn)	-	-	-	.	-	-
N#C/C(=C/c1cc(Cl)c(O)c(Cl)c1)C(=O)N1CCCCC1	-	-	-	-	-94	-
Cc1cc(NC(=O)C(C)SCC(=O)OCC(=O)Nc2c(C)cccc2C(C)C)no1 (stereo not drawn)	-	-	-	.	-	-
Cc1ccccc1OCc1nnc(SCC(=O)O)n1-c1cccc(Cl)c1	-	-	-	-	-53	-
COc1cc(C(=O)O)nc(OC)n1	-	-	-	-	-	-
CC(/C=C1\SC(=S)N(CC(=O)O)C1=O)=C\c1ccccc1	?	?	-[11.6 µM]	-	-	-
CCOC(=O)C1CCCN(S(=O)(=O)c2ccc(N3CCCCS3(=O)=O)cc2)C1 (stereo not drawn)	-	-	.	-	.	-
